We go through 173 sequences from publication PMC4242493, “Sequence specificity incompletely defines the genome-wide occupancy of Myc”.

Whole data set: some 33,000 sequences, median “normalized occupancy” near 0.075, cut for the highest 2% near 0.095. Shown is part of a subset that was picked to be rich in the highest values.

Sequence of MaxL homodimer (P61244 whole entry): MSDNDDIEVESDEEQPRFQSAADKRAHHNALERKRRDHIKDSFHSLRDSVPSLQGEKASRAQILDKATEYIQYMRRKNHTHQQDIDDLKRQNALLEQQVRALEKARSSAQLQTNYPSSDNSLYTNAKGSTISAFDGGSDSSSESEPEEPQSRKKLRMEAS

The test concerns the target MaxL homodimer (Homo sapiens, UniProt P61244 1-160). As to the kind of experiment: universal protein-binding microarray (PBM); PBS-based mixture, 10 nM His-tagged protein dimer, 2% milk, 200 ng/uL BSA, 50 ng/uL salmon testes DNA, 0.02% TX-100; detection with Alexa 488 anti-His antibody;; high values mean tight binding. Conditions: protein: recombinant; tags: C-terminal His-tag (pET21a); chain copies: 2; dsDNA, one strand shown. In short, it runs like this:
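Each 8-mer received a fluorescence intensity from GenePix 4400A scans of Agilent 4 x 44 K 'all 10-mer' universal arrays. Those arrays had been incubated with His-tagged protein dimer at 10 nM, and the bound protein was marked with a fluorophore-conjugated anti-His antibody at 10 ng/μL. Binding occupancy is the intensity scaled to that of the highest-ranked sequence word.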
Turning to CCGCACGA, the binding signal was 0.0824 normalized occupancy.

ACTTCGGG: the binding signal is 0.0726 normalized occupancy. In the case of CCTCCTCC it was 0.0782 normalized occupancy; in that of CAGCAGAG, 0.0727 normalized occupancy; in that of ACGCACAG, 0.076 normalized occupancy.

Take GCTCGTGA: the binding signal worked out at 0.0843 normalized occupancy.

Regarding AACCACGC, the binding signal came to 0.0983 normalized occupancy.

With CCTTCAGA, the binding signal was 0.0732 normalized occupancy. As for AAATGGGG, the figure is 0.0777 normalized occupancy; as for ATATGGTA, 0.0884 normalized occupancy. As for CATGAGTC, the figure is 0.091 normalized occupancy. ACTCGTGA: the binding signal stood at 0.0957 normalized occupancy. For ACAGGTCA, the binding signal is 0.0797 normalized occupancy.

As for GGCATACA, the binding signal turned out to be 0.0776 normalized occupancy. As for CGCACGCG, the figure is 0.121 normalized occupancy; as for CATGTCGG, 0.088 normalized occupancy. As for AGATGCTG, the figure is 0.078 normalized occupancy; as for CTACCCGA, 0.0741 normalized occupancy.

Consider GACGTTGA, for which the binding signal came out at 0.0764 normalized occupancy.

ATCATGCC: the binding signal is 0.0958 normalized occupancy. As for AAGGAAAG, the binding signal worked out at 0.0804 normalized occupancy.

As for ACCACACA, the binding signal turned out to be 0.085 normalized occupancy.

GCCTCTCC: the binding signal is 0.076 normalized occupancy. As for ATGCACGG, the figure is 0.0875 normalized occupancy; as for CATGCCAC, 0.0989 normalized occupancy.

As for CAAACGTG, the binding signal worked out at 0.103 normalized occupancy. As for AAACAGTA, the figure is 0.0764 normalized occupancy; as for ATGAGGGA, 0.0908 normalized occupancy; as for AGCATGGC, 0.102 normalized occupancy. As for CCATGGAC, the figure is 0.0837 normalized occupancy. In the case of AACGTGGA it was 0.115 normalized occupancy.

As to CTGCATGC, the binding signal came out at 0.1 normalized occupancy. Take AAACACAG: the binding signal came out at 0.0769 normalized occupancy. AGGCGTGA: the binding signal is 0.0829 normalized occupancy. As for CTCATGAA, the figure is 0.0856 normalized occupancy. As for CTCAAGTC, the figure is 0.0771 normalized occupancy. With GCCATGGC, the binding signal is 0.0823 normalized occupancy. In the case of AGAATGGA it was 0.0768 normalized occupancy; in that of CTGCGGCA, 0.0732 normalized occupancy. For GGGACCAC, the binding signal came out at 0.078 normalized occupancy.

On to GCATAGCC, for which the binding signal was 0.0775 normalized occupancy.

Consider TCACGCCA, for which the binding signal came to 0.0851 normalized occupancy. As for AGGTGTAC, the figure is 0.0803 normalized occupancy; as for CAGCACGA, 0.0909 normalized occupancy.

ACACGTGT: the binding signal is 0.545 normalized occupancy.

With CGGTACAC, the binding signal turned out to be 0.0815 normalized occupancy. In the case of TACGGGCA it was 0.0723 normalized occupancy. In the case of CATGTATA it was 0.089 normalized occupancy; in that of AAGAGCAC, 0.0774 normalized occupancy. As for GAAAAGAA, the figure is 0.0746 normalized occupancy. Take AATGAGTA: the binding signal was found to be 0.077 normalized occupancy. CTTAGCCA: the binding signal came to 0.0761 normalized occupancy. As for ACACGCCG, the figure is 0.1 normalized occupancy; as for ATAATGCC, 0.0813 normalized occupancy; as for ATCGCCAG, 0.0753 normalized occupancy.

As to AACGTTTA, the binding signal is 0.0757 normalized occupancy.

Take CGCCACAA: the binding signal came to 0.076 normalized occupancy. As for CAACACGA, the figure is 0.0817 normalized occupancy; as for ACTAGTCA, 0.0755 normalized occupancy; as for ACACATTA, 0.0926 normalized occupancy.

As to GCACACAC, the binding signal amounted to 0.0907 normalized occupancy.

Consider ACGCCGAA, for which the binding signal amounted to 0.0725 normalized occupancy.

Regarding CCGTGTAG, the binding signal is 0.0808 normalized occupancy. As for CGCCGAAA, the figure is 0.0723 normalized occupancy; as for CAAACCGA, 0.0737 normalized occupancy. In the case of ACGTGGCA it was 0.106 normalized occupancy. In the case of CCACGGAC it was 0.0742 normalized occupancy; in that of CACGTTAG, 0.105 normalized occupancy.

Consider ATCGTGCC, for which the binding signal is 0.08 normalized occupancy. With AGTGTGGC, the binding signal stood at 0.0795 normalized occupancy. As for CATGCCGG, the figure is 0.0917 normalized occupancy.

Consider AAACCACG, for which the binding signal was 0.0972 normalized occupancy. As for GTACGGAA, the figure is 0.0756 normalized occupancy. In the case of GCACACGC it was 0.1 normalized occupancy.

As for ACTGACGA, the binding signal was 0.0719 normalized occupancy. In the case of GAATGTAC it was 0.0769 normalized occupancy. With GTTCCCTA, the binding signal turned out to be 0.0721 normalized occupancy. Take CAGCACAC: the binding signal stood at 0.0857 normalized occupancy. For the sequence AAACCCAA, the binding signal is 0.0746 normalized occupancy. As for ACACGCAC, the figure is 0.0931 normalized occupancy. As for AAATGCAT, the figure is 0.079 normalized occupancy; as for TAGAACAA, 0.0771 normalized occupancy. In the case of CGTGCGCA it was 0.0967 normalized occupancy. With AGCGTTGC, the binding signal was 0.0728 normalized occupancy. As for CGCCATGC, the binding signal was determined as 0.0988 normalized occupancy.

GTCCACAA: the binding signal was found to be 0.0768 normalized occupancy. As for GGCATGAC, the figure is 0.0858 normalized occupancy. As for ACCGTGAT, the figure is 0.0871 normalized occupancy; as for GTGAATAA, 0.0848 normalized occupancy. In the case of CCGAGAGA it was 0.0728 normalized occupancy. Regarding CCTCAACC, the binding signal amounted to 0.0752 normalized occupancy. In the case of TACGTAGA it was 0.0768 normalized occupancy; in that of ACACGCTC, 0.0924 normalized occupancy. In the case of CATGTGCA it was 0.149 normalized occupancy; in that of GCGTGCTA, 0.117 normalized occupancy.

Consider ATGCCCTG, for which the binding signal stood at 0.0757 normalized occupancy. As to ACCGTGAC, the binding signal came to 0.0781 normalized occupancy. In the case of ATGTCACA it was 0.0852 normalized occupancy. As to TCAACTAA, the binding signal was determined as 0.0725 normalized occupancy. As for ACACCACG, the figure is 0.0983 normalized occupancy. As for AGCATCTC, the figure is 0.0746 normalized occupancy; as for CTACATGC, 0.089 normalized occupancy; as for CGGACGCA, 0.0735 normalized occupancy. Take CCACATCA: the binding signal was 0.0798 normalized occupancy.

As for ATAACACG, the binding signal turned out to be 0.0958 normalized occupancy. Turning to AACCCGTG, the binding signal was determined as 0.0816 normalized occupancy. In the case of ACATGGCT it was 0.0932 normalized occupancy; in that of AAGACATG, 0.0912 normalized occupancy; in that of GGGTGCTA, 0.0789 normalized occupancy. Turning to ACATGCGT, the binding signal amounted to 0.127 normalized occupancy. As to AAGTTCAG, the binding signal stood at 0.0751 normalized occupancy.

As for ATGTGAGG, the binding signal amounted to 0.0857 normalized occupancy. In the case of CCTAGAAC it was 0.0744 normalized occupancy. As for AACATCGC, the figure is 0.0768 normalized occupancy; as for GGACGTTA, 0.0789 normalized occupancy; as for TAGTTGGA, 0.0742 normalized occupancy. As for AAAGCGCG, the binding signal turned out to be 0.0769 normalized occupancy.

AGAACGCA: the binding signal turned out to be 0.0762 normalized occupancy.

With CTATATGC, the binding signal stood at 0.0831 normalized occupancy. In the case of GAAATTTA it was 0.0725 normalized occupancy.

On to CCGTGTAC, for which the binding signal was found to be 0.0796 normalized occupancy. With GGTCAGGA, the binding signal stood at 0.0732 normalized occupancy. In the case of GCCGTGCA it was 0.0768 normalized occupancy; in that of AGCACGCC, 0.0846 normalized occupancy; in that of CTATGCAG, 0.0757 normalized occupancy. In the case of AAGAACAT it was 0.08 normalized occupancy. Take GATGGCCA: the binding signal amounted to 0.0755 normalized occupancy. In the case of CCTGCAGG it was 0.074 normalized occupancy; in that of CCCTAAAA, 0.076 normalized occupancy.

As for CCACGCGC, the binding signal was 0.157 normalized occupancy. CCACGAGA: the binding signal was 0.1 normalized occupancy. As to CGATTTCA, the binding signal was 0.072 normalized occupancy. Regarding TATTACAA, the binding signal was found to be 0.0802 normalized occupancy. On to AGTGCTGC, for which the binding signal was 0.072 normalized occupancy. In the case of CGCTCGAG it was 0.0757 normalized occupancy; in that of CAACGTAG, 0.0762 normalized occupancy.

As for AGACACGC, the binding signal is 0.0922 normalized occupancy.

Turning to AAACATTA, the binding signal worked out at 0.0779 normalized occupancy.

As to AGCATGCT, the binding signal was 0.134 normalized occupancy. In the case of AAGCATTC it was 0.0773 normalized occupancy; in that of CTTAGGCA, 0.0777 normalized occupancy; in that of CCAGGTCG, 0.0731 normalized occupancy.

Turning to ATTGAACG, the binding signal was determined as 0.082 normalized occupancy. In the case of AAACGTGT it was 0.1 normalized occupancy; in that of AGATGCCG, 0.0739 normalized occupancy.

Take AAACATGC: the binding signal was found to be 0.0937 normalized occupancy. Turning to AAACACGC, the binding signal came to 0.0929 normalized occupancy.

Take AATGTGAT: the binding signal was 0.101 normalized occupancy.

Regarding ACCCCGTG, the binding signal amounted to 0.108 normalized occupancy.

Regarding TGCATGAA, the binding signal was 0.0821 normalized occupancy. In the case of AACGCTAC it was 0.0825 normalized occupancy. In the case of TCGCACGA it was 0.0806 normalized occupancy; in that of ATGTGTGA, 0.102 normalized occupancy.

With ATGTCTCG, the binding signal was found to be 0.0802 normalized occupancy. As to GCGTGACC, the binding signal amounted to 0.103 normalized occupancy. Regarding CATGGCTA, the binding signal was determined as 0.0864 normalized occupancy. Turning to ACATAAGA, the binding signal is 0.0789 normalized occupancy.

For ACCGATAC, the binding signal was 0.075 normalized occupancy. In the case of AAGAAGGC it was 0.0751 normalized occupancy; in that of GATGGAAC, 0.0776 normalized occupancy. As for AAGTCATT, the figure is 0.0758 normalized occupancy. In the case of AGCCACGA it was 0.0883 normalized occupancy; in that of AGGCACAG, 0.075 normalized occupancy; in that of ATGAGGGG, 0.0902 normalized occupancy.

With CCCCACGA, the binding signal worked out at 0.0848 normalized occupancy.

As for ACACATGG, the binding signal is 0.159 normalized occupancy. In the case of TGAATCCA, the binding signal amounted to 0.0757 normalized occupancy.

As to CTATTGTC, the binding signal was found to be 0.079 normalized occupancy. In the case of ACATGCAG it was 0.097 normalized occupancy; in that of ACAAGGCT, 0.0781 normalized occupancy; in that of ATGGAAGC, 0.0783 normalized occupancy.

In the case of ATCACGCA, the binding signal worked out at 0.0877 normalized occupancy. In the case of ACATCACG it was 0.0884 normalized occupancy.
